In the library only some 5.5% were active in any assay of this set; here they are far more common.
VP16 counter = inhibits Gal4-VP16 luciferase reporter, ROR gamma counter-screen; Drosophila S2 Gal4-VP16 UAS-luciferase, luminescence, 20 h; Potency, µM (top dose mostly 53.6 µM), for inactives: at the highest dose activity, negative = inhibition, hits mostly inhibitors; hit rate 3.5% among 310,000; AID 2546;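 further: Gal4-VP16 expression switched on by copper sulfate through the metallothionein promoter; potency means the concentration at half of the fitted maximal effect; on the % scale 0 is the no-effect control and ±100 the full control effect; nearly all actives have a fitted effect of over 50% in size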
RORg inh = inhibitors of mouse ROR gamma transcriptional activity | Drosophila S2 Gal4-RORgamma UAS-luciferase reporter, 20 h | Potency, µM (highest dose often 53.6 µM), for the others: at the top dose activity change, negative = inhibition, hits mostly inhibitors | hit rate 5.4% among 310,000; further: potency means the concentration at half of the fitted maximal effect; on the % scale 0 is the no-effect control and ±100 the full control effect; nearly all actives have a fitted effect of over 60% in size
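Drosophila S2 cells stably expressing Gal4-DBD/mouse RORγ fusion under metallothionein promoter plus UAS-luciferase; compound 1 h, then 700 uM CuSO4 induction for 20 h at ambient temperature; inhibition read as reduced luminescence.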
MBNL1 CUG block = blocks human MBNL1 binding to CUG repeat RNA; Q9NR56; Potency, µM (series often up to 57.5 µM), for inactives: at the highest dose activity change, negative = inhibition, usual class: inhibitors; TR-FRET MBNL1-His/biotin-(CUG)12 binding, 665/545 ratio; hit rate 0.036% among 280,000; active means well fitted inhibition curve with a large enough effect in the signal ratio, with a control signal flat, not every such curve was filed as active; inconclusive means small, poorly fitted or top-dose-only effect, or effect the other way, or a change in a side signal; inactive means no such curve, though single readings can be large or run the other way; the % refers to the signal ratio; further: potency means the concentration at half of the fitted maximal effect; on the % scale 0 is the no-effect control and ±100 the full control effect
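TR-FRET readout: Ex 340 nm, 665/545 nm emission ratio, normalized to buffer-only (basal) and MBNL1-(CUG)12 controls. Complex of MBNL1-His with Biotin-(CUG)12, compounds 92 nM–58 uM, incubated 60 min at room temperature.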
Six1-Eya2 inh = Six1/Eya2 interaction inhibition; AlphaScreen GST-Six1/His-Eya2 binding, biochemical; hits give low values; Q15475+O00167; hit rate 0.56% among 360,000; AID 651725; activity change, % (concentration not given with the values); in the data active means activity change below about -65%; inconclusive means mostly about -30% to -63%; further: on the % scale 0 is the no-effect control and ±100 the full control effect
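GST-Six1 + His-Eya2 (5X stock: 250/500 nM); Tris pH 8.0, 300 mM NaCl, 0.05% BSA, 0.02% Tween 20; GSH donor/Ni acceptor beads; 1 h 37 °C dark; AlphaScreen readout.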
CtBP-E1A inh = CtBP/E1A binding inhibition. AlphaScreen GST-E1A/His-CtBP binding, 1536-well; hits give low values. AID 651724. hit rate 0.49% among 340,000. activity change, % (test concentration not listed); in the data active means activity change below about -65%; inconclusive means mostly about -30% to -63%; further: on the % scale 0 is the no-effect control and ±100 the full control effect
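AlphaScreen with 125 nM GST-E1A and 125 nM His-CtBP (5X stocks) in Tris pH 8.0, 300 mM NaCl, BSA, Tween 20, TCEP. Compounds preincubated 2 h at 37 deg C, then glutathione donor/nickel acceptor beads added for 1 h at 37 deg C in dark.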
CBFb RUNX1 block = inhibitors of human CBF-beta and RUNX1 interaction; Q01196+Q13951; AlphaScreen CBFb-His/RUNX1-biotin binding, biochemical; Potency, µM (series often up to 59.8 µM), for inactives: at the top dose activity, negative = inhibition, hits mostly inhibitors; 230,000 tested, under 10 active; further: % of control where 0% means no effect
Target sequence (Q01196 whole entry, looked up): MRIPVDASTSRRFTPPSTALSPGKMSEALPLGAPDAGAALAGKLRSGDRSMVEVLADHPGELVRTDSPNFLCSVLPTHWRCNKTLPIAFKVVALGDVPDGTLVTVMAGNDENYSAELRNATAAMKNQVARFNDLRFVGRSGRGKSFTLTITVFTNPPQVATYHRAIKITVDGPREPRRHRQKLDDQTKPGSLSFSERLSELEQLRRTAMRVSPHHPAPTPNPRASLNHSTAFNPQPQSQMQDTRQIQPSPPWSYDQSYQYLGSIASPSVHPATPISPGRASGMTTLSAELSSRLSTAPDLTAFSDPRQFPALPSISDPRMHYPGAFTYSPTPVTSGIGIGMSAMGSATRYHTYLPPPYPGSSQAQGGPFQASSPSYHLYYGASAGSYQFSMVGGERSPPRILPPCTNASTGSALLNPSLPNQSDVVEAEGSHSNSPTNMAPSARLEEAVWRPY
Target sequence (Q13951 whole entry, looked up): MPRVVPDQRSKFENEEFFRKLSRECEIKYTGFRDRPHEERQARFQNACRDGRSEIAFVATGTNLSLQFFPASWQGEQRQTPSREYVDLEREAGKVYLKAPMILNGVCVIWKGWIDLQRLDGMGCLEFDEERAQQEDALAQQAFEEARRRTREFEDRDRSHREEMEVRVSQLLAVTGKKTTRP
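Proteins preincubated together for 20 min at RT before compound addition; 15 min later, nickel and streptavidin beads were added and left 90 min prior to AlphaScreen measurement.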
Numbers without * were called inactive; [ ] = another dose, or the depositor's remark. Unless noted, the call rests on the fitted dose curve; in most records, active means well fitted curve in the direction sought with a large enough effect; inconclusive means small, poorly fitted or top-dose-only effect, or another doubt; inactive means no such curve, though single readings can be large; an effect the other way counts as inactive or inconclusive.

What do the screens show for `COc1cc(O)c(C(=O)c2ccccc2)cc1O`?
VP16 counter: inconclusive; RORg inh: 13µM*

How did COC(=O)c1sccc1NC(=S)Nc1ccccc1 do in these assays?
VP16 counter: inconclusive; RORg inh: 16µM*; MBNL1 CUG block: -7%; Six1-Eya2 inh: 21; CtBP-E1A inh: 0; CBFb RUNX1 block: 15%

What do the screens show for `CCOc1ccc(/C=N/Nc2nc(=O)[nH]nc2C)cc1OC`?
VP16 counter: -1%; RORg inh: 13µM*; MBNL1 CUG block: inconclusive; Six1-Eya2 inh: -25; CBFb RUNX1 block: -7%

What do the screens show for `CCOC(=O)CN=C1CC(C)(C)CC2=C1Sc1ncnc(N(C)C)c1N2`?
VP16 counter: inconclusive; RORg inh: 11µM*; MBNL1 CUG block: inconclusive; Six1-Eya2 inh: -2; CtBP-E1A inh: -4; CBFb RUNX1 block: 0%

Results for COc1cc(C(=O)NCc2ccco2)c(Br)c(OC)c1OC ?
VP16 counter: 3%; RORg inh: 13%; MBNL1 CUG block: -4%; Six1-Eya2 inh: -1; CtBP-E1A inh: -2; CBFb RUNX1 block: 0%

Results for CN(C(=O)CCc1nnc(CCCCc2ccccc2)o1)C1CC(C)(C)NC(C)(C)C1 ?
VP16 counter: 4.5µM*; RORg inh: 2µM*; MBNL1 CUG block: -11%; Six1-Eya2 inh: 11; CtBP-E1A inh: 6; CBFb RUNX1 block: -4%

Results for Cc1ccccc1NC(=S)NC(=O)COc1ccccc1C ?
VP16 counter: inconclusive; RORg inh: 13µM*; MBNL1 CUG block: -6%; Six1-Eya2 inh: 13; CtBP-E1A inh: 19

Results for CC1=C(C(=O)OCc2ccccc2)C(c2ccccc2OC(F)F)NC(=O)N1 (centres undefined) ?
VP16 counter: -4%; RORg inh: 8%; MBNL1 CUG block: 6%; Six1-Eya2 inh: 0; CtBP-E1A inh: -9; CBFb RUNX1 block: 9%

Results for COC(=O)c1[nH]nc(-c2ccccc2)c1-c1ccccc1 ?
Six1-Eya2 inh: 5; CtBP-E1A inh: -9

Results for Cc1ccc(NC2=NC(=S)N(CC#N)C23CCCCC3)cc1 ?
VP16 counter: -20%; RORg inh: 18µM*; MBNL1 CUG block: -4%; Six1-Eya2 inh: 0; CBFb RUNX1 block: 12%

How did CN(Cc1ccccc1)C(=O)c1cccc(NC(=O)Cc2ccc(NC(=O)C3CCCN(C(=O)C4CC4)C3)cc2)c1 (centres undefined) do in these assays?
Six1-Eya2 inh: 0; CtBP-E1A inh: 0

Results for CCCCc1ccc(/C=C(\C#N)C(N)=S)s1 ?
VP16 counter: inconclusive; RORg inh: 7.1µM*; MBNL1 CUG block: inconclusive; Six1-Eya2 inh: -7; CtBP-E1A inh: 0; CBFb RUNX1 block: -19%

Results for O=C(Nc1ccc(Cl)cc1)c1csc([C@@H]2O[C@H](CO)[C@@H](O)[C@H]2O)n1 ?
Six1-Eya2 inh: -1; CtBP-E1A inh: 1

What do the screens show for `COc1ccc(Cl)cc1-c1cc(C(=O)NCc2ccc(C(F)(F)F)cc2)[nH]n1`?
Six1-Eya2 inh: 6; CtBP-E1A inh: 0

Results for CC1CC(C)CN(C(=O)CCNC(=O)c2ccccc2Cl)C1 (centres undefined) ?
VP16 counter: inconclusive; RORg inh: 16µM*; MBNL1 CUG block: 1%; Six1-Eya2 inh: 5; CtBP-E1A inh: 6

Results for Cc1ccc2oc(C(Cl)(Cl)Cl)cc(=O)c2c1 ?
VP16 counter: inconclusive; RORg inh: 5µM*; MBNL1 CUG block: 0%; Six1-Eya2 inh: 0; CtBP-E1A inh: 9; CBFb RUNX1 block: 1%

How did C/C(=N\NC(N)=S)C1=CCC2C3CC[C@H]4CC(O)CC[C@]4(C)C3CC[C@]12C (some centres undefined) do in these assays?
VP16 counter: inconclusive; RORg inh: 2.5µM*; MBNL1 CUG block: -4%; Six1-Eya2 inh: 3

What do the screens show for `CN(Cc1ccccc1)C(=O)c1[nH]cnc1C(=O)NC1CCN(C(=O)OC(C)(C)C)CC1`?
Six1-Eya2 inh: -3; CtBP-E1A inh: 4

How did Cc1ccc(S(=O)(=O)c2nc(-c3ccccc3Cl)oc2N2CCN(C)CC2)cc1 do in these assays?
Six1-Eya2 inh: 0; CtBP-E1A inh: -24

Results for Cc1nn(-c2ccccc2)c(N2CCCC2)c1/C=N/NC(=S)Nc1cc(C(F)(F)F)ccc1Cl ?
VP16 counter: 2.8µM*; RORg inh: 1.8µM*; MBNL1 CUG block: -7%; Six1-Eya2 inh: -2; CtBP-E1A inh: 4; CBFb RUNX1 block: -3%

How did CCC(=Cc1ccccc1OC)c1ccncc1 do in these assays?
Six1-Eya2 inh: 7; CtBP-E1A inh: 2

How did CCN1CCCC(Sc2nc3c([nH]2)c(=S)n(C)c(=O)n3C)C1 (centres undefined) do in these assays?
VP16 counter: 6.3µM*; RORg inh: 4µM*; MBNL1 CUG block: inconclusive; Six1-Eya2 inh: -14; CBFb RUNX1 block: 6%

What do the screens show for `COc1ccc(Nc2nc(N3CCCCC3)c3ccccc3n2)cc1`?
VP16 counter: 7.1µM*; RORg inh: 18µM*; MBNL1 CUG block: -13%; Six1-Eya2 inh: -10; CtBP-E1A inh: -6; CBFb RUNX1 block: -17%

How did O=C(NNC(=S)NCC1CCCO1)c1cc(Br)ccc1Cl (centres undefined) do in these assays?
VP16 counter: 20µM*; RORg inh: 3.2µM*; MBNL1 CUG block: -18%; Six1-Eya2 inh: 2; CtBP-E1A inh: 5

How did O=C(NC1CC1)c1cccc2c1C(=O)c1ccc(N3CCC(N4CCCCC4)CC3)cc1S2(=O)=O do in these assays?
Six1-Eya2 inh: -1; CtBP-E1A inh: 5

Results for CN(C)/N=C/c1c(O)ccc2ccccc12 ?
VP16 counter: 3%; RORg inh: -2%; MBNL1 CUG block: 8%; Six1-Eya2 inh: inconclusive; CtBP-E1A inh: inconclusive; CBFb RUNX1 block: -19%

What do the screens show for `Cc1cc(C(=O)CN2CCCCC2)c(C)n1-c1ccc(F)cc1`?
VP16 counter: 6%; RORg inh: 0%; MBNL1 CUG block: -16%; Six1-Eya2 inh: -19; CtBP-E1A inh: 5; CBFb RUNX1 block: -6%

What do the screens show for `Cc1ccc(N2CC(C(=O)NCCS(=O)(=O)N3CCN(c4ccc(F)cc4)CC3)CC2=O)cc1` (centres undefined)?
VP16 counter: 0%; RORg inh: -12%; MBNL1 CUG block: 0%; Six1-Eya2 inh: 1; CtBP-E1A inh: 4

Bioassay records (PubChem)
